Laboratory results from PubChem BioAssay (NCATS).
Inconclusive results are not listed. Calls of active or inactive are those of the source. Calls follow the shape of the dose curve; as a rule, active = well fitted inhibition curve with a large enough effect; inconclusive = small, poorly fitted or top-dose-only effect; inactive = flat fitted curve, though single readings scatter.

How the values were obtained:
Assay in all cases: qHTS profiling for inhibitors of Plasmodium falciparum proliferation (AID 504749); also: nearly all actives have a fitted effect of over 60% in size
Conditions in all cases: P. falciparum in erythrocytes, SYBR Green DNA, 72 h; series mostly up to 28.7 µM
C2A = system: C2A
Summary of the method: (§1)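 Quantitative HTS: compounds pinned into medium, infected erythrocytes added (0.3% parasitemia, 2.5% hematocrit), 72 h culture at 37 C under 5% CO2. Saponin/Triton lysis with SYBR Green I, overnight RT, then fluorescence read.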

CP211 = system: CP211
Summary of the method: as §1

CP217 = system: CP217
Summary of the method: as §1

CP238 = system: CP238
Summary of the method: as §1

CP250 = system: CP250
Summary of the method: as §1

CP252 = system: CP252
Summary of the method: as §1

CP256 = system: CP256
Summary of the method: as §1

CP262 = system: CP262
Summary of the method: as §1

CP265 = system: CP265
Summary of the method: as §1

CP266 = system: CP266
Summary of the method: as §1

CP269 = system: CP269
Summary of the method: as §1

CP325 = system: CP325
Summary of the method: as §1

CP329 = system: CP329
Summary of the method: as §1

ECU = system: ECU
Summary of the method: as §1

FAB9 = system: FAB9
Summary of the method: as §1

N140 = system: N140
Summary of the method: as §1

P93_24 = system: P93_24
Summary of the method: as §1

PAD = system: PAD
Summary of the method: as §1

PC26 = system: PC26
Summary of the method: as §1

SC27B = system: SC27B
Summary of the method: as §1

Measured: Potency

C[N+]1(C)[C@@H]2CC(OC(=O)[C@@H](CO)c3ccccc3)C[C@@H]1[C@H]1O[C@H]12 (stereo not given in full)
inactive: C2A | CP211 | CP217 | CP238 | CP250 | CP252 | CP256 | CP262 | CP265 | CP266 | CP269 | CP325 | CP329 | ECU | FAB9 | N140 | P93_24 | PAD | PC26 | SC27B

N[C@H](COP(=O)(O)O)C(=O)O
inactive: C2A | CP211 | CP217 | CP238 | CP250 | CP252 | CP256 | CP262 | CP265 | CP266 | CP269 | CP325 | CP329 | ECU | FAB9 | N140 | P93_24 | PAD | PC26 | SC27B

CN(C)[C@H]1C(=O)C(C(=O)NCN2CCCC2)=C(O)[C@]2(O)C(=O)C3=C(O)c4c(O)cccc4[C@](C)(O)[C@H]3C[C@H]12
inactive: C2A | CP211 | CP217 | CP238 | CP250 | CP252 | CP256 | CP262 | CP265 | CP266 | CP269 | CP325 | CP329 | ECU | FAB9 | N140 | P93_24 | PAD | PC26 | SC27B

C[C@@H]1C[C@H]2[C@H]3C[C@@H](F)C4=CC(=O)C=C[C@]4(C)[C@@]3(Cl)[C@@H](O)C[C@@]2(C)[C@@H]1C(=O)COC(=O)C(C)(C)C
inactive: C2A | CP211 | CP217 | CP238 | CP250 | CP252 | CP256 | CP262 | CP265 | CP266 | CP269 | CP325 | CP329 | ECU | FAB9 | N140 | P93_24 | PAD | PC26 | SC27B
